The structures appear in SMILES notation. The whole screen tested about 39,000 compounds, of which about 3,300 (8.5%) were called active. Only a selection was taken, and actives are over-represented in it overall.

The subject of this test is HepG2. Briefly: cytotoxicity call (relative viability < 0.9). The note with it: 10 µM.
On to `C[C@@H]1CN([C@H](C)CO)C(=O)Cc2cc(NC(=O)Nc3ccc(C(F)(F)F)cc3)ccc2O[C@@H]1CN(C)C(=O)Nc1ccc2c(c1)OCO2`, for which the cytotoxicity call was “active”. The entry for `c1ccc(-c2nn(-c3ccccc3)c3c2cnc2ccccc23)cc1` is “active”.

`C[C@@H]1CCCCO[C@H](CN(C)Cc2ccncc2)[C@H](C)CN([C@@H](C)CO)C(=O)c2cc(NC(=O)C3CCCCC3)ccc2O1`: the cytotoxicity call is “active”.

Consider `CC(C)CC#Cc1ccc2c(c1)O[C@H](CN(C)C(=O)c1ccncc1)[C@H](C)CN([C@H](C)CO)S2(=O)=O`, for which the cytotoxicity call was “inactive”. Consider `CC(C)(C)C1CCC(OC[C@@H](O)CN2CCC(CN3C(=O)c4cccc5cccc(c45)C3=O)CC2)CC1` (stereo partly drawn), for which the cytotoxicity call is “active”.

For `COc1ccc(S(=O)(=O)Nc2cccc3c2O[C@H](CN(C)Cc2ccc(-c4ccccc4)cc2)[C@H](C)CN([C@@H](C)CO)C3=O)cc1`, the cytotoxicity call is “inactive”. With `C[C@@H]1CCCCO[C@@H](CN(C)S(=O)(=O)c2ccc(F)cc2)[C@@H](C)CN([C@@H](C)CO)C(=O)c2cc(NC(=O)Nc3ccc(F)cc3)ccc2O1` the entry was “active”; with `C[C@@H]1CN([C@@H](C)CO)C(=O)c2cc(NC(=O)Nc3ccc(C(F)(F)F)cc3)ccc2O[C@H]1CN(C)Cc1ccc2c(c1)OCO2`, “active”; with `O=C1c2ccccc2C(=O)c2c(NCCNCCO)ccc(NCCNCCO)c21`, “active”.

Turning to `C[C@@H]1CN([C@H](C)CO)C(=O)c2cc(NC(=O)Nc3ccc4c(c3)OCO4)ccc2O[C@@H](C)CCCCO[C@@H]1CN(C)Cc1ccc(Cl)c(Cl)c1`, the cytotoxicity call was “active”. With `C[C@@H]1CN([C@@H](C)CO)C(=O)c2cccc(NC(=O)c3cnccn3)c2O[C@@H]1CN(C)C(=O)Nc1ccccc1` the entry was “inactive”. For the compound `C[C@@H]1CN([C@H](C)CO)C(=O)c2cc(NC(=O)NC3CCCCC3)ccc2O[C@@H](C)CCCCO[C@@H]1CN(C)Cc1ccc2c(c1)OCO2`, the cytotoxicity call is “active”. Take `CCCCc1oc2ccc(NS(C)(=O)=O)cc2c1C(=O)c1ccc(OCCCN(CCCC)CCCC)cc1.Cl`: the cytotoxicity call is “active”. Consider `C[C@H]1CN([C@@H](C)CO)C(=O)Cc2cc(NS(=O)(=O)c3ccc(F)cc3)ccc2O[C@@H]1CN(C)Cc1ccc(-c2ccccc2)cc1`, for which the cytotoxicity call is “inactive”.

`O=C(O)C(O)C(O)C(OC1OC(CO)C(O)C(O)C1O)C(O)CO` (stereo not drawn): the cytotoxicity call was “inactive”. The entry for `C[C@H]1CC=CC[C@H](c2ccc3c(c2)OCO3)NC(=O)[C@@H](Cc2ccccc2)N(C)C(=O)c2ccccc2O1` is “inactive”; for `C[C@H]1CCCCO[C@@H](CN(C)C(=O)NC2CCCCC2)[C@@H](C)CN([C@@H](C)CO)C(=O)c2cc(NC(=O)CCC(F)(F)F)ccc2O1` it is “inactive”; for `CCS(=O)(=O)Nc1ccc2c(c1)C(=O)N(C)C[C@@H](OC)[C@@H](C)CN(Cc1ccccn1)[C@H](C)CO2` it is “inactive”. The entry for `C[C@@H]1CN([C@@H](C)CO)C(=O)c2ccccc2-c2ccccc2CO[C@@H]1CN(C)S(=O)(=O)c1cn(C)cn1` is “inactive”; for `CCO[C@H]1OC(C(N)=O)=C[C@@H](C)[C@@H]1CCCO` it is “inactive”; for `C[C@@H]1CCCCO[C@H](CN(C)Cc2ccc(C(F)(F)F)cc2)[C@H](C)CN([C@H](C)CO)C(=O)c2cc(N(C)C)ccc2O1` it is “active”. `CN(C)CC(=O)N[C@H]1CC[C@H](CCNS(=O)(=O)c2ccccc2)O[C@@H]1CO`: the cytotoxicity call was “inactive”. With `COc1ccc(S(=O)(=O)N(C)C[C@@H]2OCCCC[C@@H](C)Oc3ccc(NS(=O)(=O)c4cn(C)cn4)cc3C(=O)N([C@@H](C)CO)C[C@H]2C)cc1`, the cytotoxicity call was “inactive”. With `C[C@@H]1CN([C@@H](C)CO)C(=O)Cc2cc(NC(=O)Cc3cn(C)c4ccccc34)ccc2O[C@H]1CN(C)Cc1ccc(Oc2ccccc2)cc1` the entry was “active”; with `Cc1ccc(S(=O)(=O)N(C)C[C@@H]2Oc3ccc(N(C)C)cc3CC(=O)N([C@@H](C)CO)C[C@@H]2C)cc1`, “active”; with `C[C@H]1CN([C@@H](C)CO)C(=O)Cc2cc(NC(=O)Nc3ccc(F)cc3)ccc2O[C@@H]1CN(C)Cc1ccc(Cl)c(Cl)c1`, “active”. The entry for `C[C@@H]1CCCCO[C@@H](CN(C)CC2CC2)[C@H](C)CN([C@H](C)CO)C(=O)c2cc(NC(=O)Nc3ccc4c(c3)OCO4)ccc2O1` is “inactive”. Take `COc1ccc(NC(=O)Nc2ccc3c(c2)C(=O)N([C@@H](C)CO)C[C@H](C)[C@H](CN(C)Cc2ccccc2)OCCCC[C@@H](C)O3)cc1`: the cytotoxicity call was “inactive”.

For `COc1ccc(S(=O)(=O)N(C)C[C@H]2OCCCC[C@@H](C)Oc3ccc(NS(=O)(=O)c4cn(C)cn4)cc3C(=O)N([C@H](C)CO)C[C@H]2C)cc1`, the cytotoxicity call was “active”. With `COc1ccc(NC(=O)Nc2ccc3c(c2)C(=O)N([C@H](C)CO)C[C@H](C)[C@@H](CN(C)Cc2ccccc2)OCCCC[C@H](C)O3)cc1` the entry was “inactive”; with `C[C@H](CO)N1C[C@H](C)[C@@H](CN(C)S(=O)(=O)c2ccc(Cl)cc2)OCc2cnnn2CCCC1=O`, “inactive”; with `C[C@@]12CC[C@@H]3c4ccc(O)cc4C[C@H](CCCCCCCCC[S@@](=O)CCCC(F)(F)C(F)(F)F)[C@@H]3[C@@H]1CC[C@@H]2O`, “inactive”. The entry for `C[C@H](CO)N1C[C@H](C)[C@@H](CN(C)Cc2ccc(C(=O)Nc3ccccc3N)cc2)Oc2c(NC(=O)Nc3ccc(C(F)(F)F)cc3)cccc2C1=O` is “inactive”. With `CC(C)(C)OC(=O)C[C@@H]1CC=CC[C@@H](CC(=O)NCCO)C(=O)N[C@@H](Cc2c[nH]c3ccccc23)COC1=O` the entry was “inactive”; with `C[C@@H]1CN([C@H](C)CO)C(=O)Cc2cc(NS(=O)(=O)c3ccc(Cl)cc3)ccc2O[C@H]1CN(C)S(C)(=O)=O`, “inactive”; with `C[C@@H]1CCCCO[C@H](CN(C)Cc2ccc(C(=O)O)cc2)[C@H](C)CN([C@@H](C)CO)C(=O)c2cc(NC(=O)Nc3ccc(F)cc3)ccc2O1`, “inactive”. Take `COc1cccc(S(=O)(=O)N[C@H]2C=C[C@H](CC(=O)NC3CCC3)O[C@H]2CO)c1`: the cytotoxicity call is “inactive”. As to `Cc1ccc(S(=O)(=O)N(C)C[C@@H]2Oc3ccc(NS(=O)(=O)c4cccs4)cc3CC(=O)N([C@H](C)CO)C[C@@H]2C)cc1`, the cytotoxicity call was “inactive”. Turning to `Cc1ccc(S(=O)(=O)Nc2cccc3c2O[C@H](CN(C)C(=O)Nc2cccc4ccccc24)[C@@H](C)CN([C@H](C)CO)C3=O)cc1`, the cytotoxicity call was “inactive”. Consider `Cc1noc(C)c1NC(=O)N(C)C[C@H]1Oc2c(NS(=O)(=O)c3cn(C)cn3)cccc2C(=O)N([C@@H](C)CO)C[C@@H]1C`, for which the cytotoxicity call is “inactive”.

The values are drawn from the antibiotic and cytotoxicity screens of Wong et al. (2023).
